In PubChem BioAssay (NCATS):
Records with an inconclusive call do not appear. Calls of active or inactive are those of the source. The call rests on the fitted dose curve; in most records, active means well fitted inhibition curve with a large enough effect; inconclusive means small, poorly fitted or top-dose-only effect; inactive means flat fitted curve, though single readings scatter.

How the values were obtained:
Test in all cases: qHTS profiling for inhibitors of Plasmodium falciparum proliferation (AID 504749); further: nearly all actives have a fitted effect of over 60% in size
Details in all cases: P. falciparum in erythrocytes, SYBR Green DNA, 72 h; series mostly up to 28.7 µM
CP250 = system: CP250
Procedure, shortened: (§1)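 Fluorescence of SYBR Green-bound parasite DNA, read at 485/535 nm, served as the growth measure. Infected erythrocytes were cultured with compound 72 h; artemisinin (0.29 uM) and DMSO wells defined the normalization range.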

CP252 = system: CP252
Procedure, shortened: as §1

CP256 = system: CP256
Procedure, shortened: as §1

CP262 = system: CP262
Procedure, shortened: as §1

CP265 = system: CP265
Procedure, shortened: as §1

CP266 = system: CP266
Procedure, shortened: as §1

CP268 = system: CP268
Procedure, shortened: as §1

CP269 = system: CP269
Procedure, shortened: as §1

CP286 = system: CP286
Procedure, shortened: as §1

CP297 = system: CP297
Procedure, shortened: as §1

CP305 = system: CP305
Procedure, shortened: as §1

CP315 = system: CP315
Procedure, shortened: as §1

CP325 = system: CP325
Procedure, shortened: as §1

CP329 = system: CP329
Procedure, shortened: as §1

CP335 = system: CP335
Procedure, shortened: as §1

DFO2036 = system: DFO2036
Procedure, shortened: as §1

DIV14 = system: DIV14
Procedure, shortened: as §1

DIV17 = system: DIV17
Procedure, shortened: as §1

CP260 = system: CP260
Procedure, shortened: as §1

CP291 = system: CP291
Procedure, shortened: as §1

Measured: Potency
Potency means the concentration at half of the fitted maximal effect.

Cc1c(N(C)C)c(=O)n(-c2ccccc2)n1C
not listed: CP260 | CP291
inactive: all other assays above

Cc1cc(OI)c(C(C)C)cc1-c1cc(C(C)C)c(OI)cc1C
active: DIV14 10.7 µM | DIV17 13.5 µM
inactive: CP250 | CP256 | CP262 | CP266 | CP286 | CP305 | CP315 | CP329 | DFO2036

CC1CCN(CCCC(=O)c2ccc(F)cc2)CC1
not listed: CP262 | CP335 | DIV14 | DIV17
inactive: all other assays above

Cc1cc(O)cc(C)c1Cl
active: CP265 11.2 µM
not listed: CP269 | CP305 | CP335 | DFO2036 | DIV14 | DIV17 | CP260
inactive: all other assays above

O=C(c1ccccc1)C(O)c1ccccc1 (configuration not stated)
not listed: CP250 | DIV14 | DIV17 | CP291
inactive: all other assays above

Cc1cc(-n2nc3ccc(Cl)cc3n2)c(O)c(C(C)(C)C)c1
not listed: CP250 | CP252 | CP256 | CP265 | DFO2036
inactive: all other assays above

CCCCCC(C)N (configuration not stated)
active: CP260 10 µM | CP286 8.91 µM
not listed: CP252 | CP335 | DIV17
inactive: all other assays above

O=C(O)c1ccccc1C(=O)Nc1ccc(S(=O)(=O)Nc2nccs2)cc1
not listed: CP297 | CP260
inactive: all other assays above

COc1ccc(Cc2cnc(N)nc2N)cc1OC
not listed: CP297 | CP260
inactive: all other assays above

O=C1c2ccccc2C(=O)C1c1ccc(Br)cc1
inactive: CP250 | CP252 | CP262 | CP266 | CP268 | CP291 | CP297 | CP305 | CP325 | CP329

CCCCCCCCCCCCCCCCN
not listed: CP266 | CP260
inactive: all other assays above

NC(=O)c1ccc([N+](=O)[O-])cc1Cl
not listed: CP265 | CP335 | DIV14 | DIV17 | CP260
inactive: all other assays above

CC(CN(C)C)C(C)(O)Cc1ccc(Cl)cc1 (configuration not stated)
active: DIV17 6.01 µM
inactive: CP252 | CP262 | CP266 | CP269 | CP315 | DFO2036

COc1ccc(C(=O)N2CCN(CC(=O)N3CCOCC3)CC2)cc1
not listed: CP250
inactive: all other assays above

C[C@H]1COc2c(C3(N)CC3)c(F)cc3c(=O)c(C(=O)O)cn1c23
not listed: CP268 | CP297 | CP335 | DIV14 | CP260 | CP291
inactive: all other assays above

Nc1ncnc(Nc2ccccc2)n1
not listed: CP250 | CP262 | CP335 | DFO2036 | DIV17
inactive: all other assays above

Cc1[nH]c(C)c(Cl)c(=O)c1Cl
active: CP260 8.91 µM
not listed: CP250 | CP256 | CP262 | CP286 | CP329 | CP335
inactive: all other assays above

O=C(O)CCCc1ccccc1
not listed: CP266 | CP260
inactive: all other assays above

Cc1cc(C)c(NC(=O)CN(CC(=O)O)CC(=O)O)c(C)c1Br
not listed: CP250 | CP252 | CP256 | CP265 | DFO2036
inactive: all other assays above

CCCCCCCCCCOc1cc2c(=O)c(C(=O)OCC)c[nH]c2cc1OCC
inactive: CP315
active: CP250 0.0708 nM | CP260 0.0035 µM | CP268 0.0024 µM | CP286 0.0035 µM | CP305 0.0021 µM | CP335 0.0013 µM | DFO2036 0.0014 µM | DIV14 0.0054 µM | DIV17 0.0067 µM

Nc1c2c(nc3c1CCC3)CCCC2
active: CP286 11.2 µM | CP305 15.1 µM | DIV14 13.5 µM | DIV17 15.1 µM

C=CCSCC1Nc2cc(Cl)c(S(N)(=O)=O)cc2S(=O)(=O)N1 (configuration not stated)
not listed: CP260
inactive: all other assays above

CC(=O)N(CC(O)CO)c1c(I)c(C(=O)NCC(O)CO)c(I)c(C(=O)NCC(O)CO)c1I (configuration not stated)
not listed: CP265 | CP335 | DIV14 | DIV17 | CP260
inactive: all other assays above

NC(=O)CCCCC1CCSS1 (configuration not stated)
not listed: CP305 | DIV14 | DIV17 | CP260
inactive: all other assays above

CCN(CC)CCc1nc(-c2ccccc2)no1
not listed: CP260
inactive: all other assays above

NCc1ccc(S(N)(=O)=O)cc1
not listed: CP265 | CP335 | DIV14 | DIV17 | CP260
inactive: all other assays above

CC(=O)N[C@@H](Cc1ccc(O)cc1)C(=O)O
not listed: CP256
inactive: all other assays above

CC(=O)OC[C@H]1O[C@@](COC(C)=O)(O[C@H]2O[C@H](COC(C)=O)[C@@H](OC(C)=O)[C@H](OC(C)=O)[C@H]2OC(C)=O)[C@@H](OC(C)=O)[C@@H]1OC(C)=O
not listed: CP250 | CP252 | CP256 | CP329 | DFO2036
inactive: all other assays above

CN1C[C@@H]2C[C@H]1CN2c1cc2c(cc1F)c(=O)c(C(=O)O)cn2C1CC1
inactive: CP250 | DIV17
active: CP335 1.2 µM
